The values that follow come from PubChem BioAssay AID435030 (The Scripps Research Institute Molecular Screening Center, 2010).

Broadly, the inhibition is the relative decrease from the control value, in per cent.

The campaign covered roughly 330,000 compounds. About 940 (0.28%) were called active. The sample as a whole holds a higher share of actives than the screen did. Unmarked numbers belong to inactive results. No stated cut-off is given here; in the data, active means inhibition above about 12%; inactive means the rest.

The assay can be described thus: growth inhibition of E. coli expressing H. pylori AddAB, primary screen, AddAB inhibitor project, absorbance (AID 435030).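 Further: 0% = vehicle wells of infected cells.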 The note with it: at 11.9 µM, active compounds read high.
On to `CCc1ccc(OCC(=O)N2CCN(CC(=O)Nc3ccccc3Cl)CC2)cc1`, for which the inhibition was -0.08%.

As for `c1ccc2sc(N3CCNCC3)nc2c1`, the inhibition was -0.09%.

Turning to `CCc1nc2ccccc2c(=O)n1-c1cccc(OC)c1`, the inhibition was 1.96%.

Turning to `Cc1ccc(-c2nn(CCC#N)cc2C(=O)O)cc1C`, the inhibition was 2.06%.

As for `C/C(=N/O)c1ccc2ccc3ccccc3c2c1`, the inhibition is 1.43%.

Consider `O=[N+]([O-])c1cnc2ccc3ccccc3c2c1`, for which the inhibition is 50.7% (active).

With `C[C@]12CC[C@H](O)CC1=C([N+](=O)[O-])CC1C2CC[C@@]2(C)C1CC[C@@H]2O` (stereo not given in full), the inhibition was 1.39%.

With `CN(C)S(=O)(=O)c1cc(C(=O)N2CCC(C(=O)O)(c3ccccc3)CC2)ccc1Cl`, the inhibition was 23.8% (active).

As for `COc1ccc(S(=O)(=O)NCc2ccc(C(=O)N3CCC4(CC3)OCCO4)cc2)cc1`, the inhibition was 2.3%.

Consider `Cc1ccc(-n2c(-c3ccc([N+](=O)[O-])cc3)nc3ccccc3c2=O)cc1`, for which the inhibition is 0.16%.
